Tau fluor counter: counter-screen for tau fibril formation inhibitors; Potency, µM (series often up to 57.7 µM), for inactives: at the highest dose activity change, negative = decrease; tau K18 P301L Alexa594 fluorescence, heparin fibrillization; AID 1463; 0.93% of 280,000 active; further: nearly all actives have a fitted effect of over 55% in size
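Human tau K18 P301L (15 uM unlabeled, 0.24 uM Alexa 594-labeled) in 100 mM sodium acetate pH 7 with 20 uM heparin, 6 hr at 37 C. ThT 30 uM added, 1 hr ambient; Alexa 594 FP and total fluorescence read at 555/632 nm.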
HPGD block: blocks human HPGD enzyme activity. P15428. purified HPGD, NADH fluorescence kinetic, PGE2 substrate. Potency, µM, without a hit: at the top dose activity change, negative = inhibition, most hits filed as inhibitors. 4.3% of 150,000 active; active means well fitted inhibition curve with a large enough effect, not every such curve was filed as active; inconclusive means small, poorly fitted or top-dose-only effect, or another doubt; inactive means no such curve, though single readings can be large or run the other way
Target sequence (P15428 whole entry, looked up): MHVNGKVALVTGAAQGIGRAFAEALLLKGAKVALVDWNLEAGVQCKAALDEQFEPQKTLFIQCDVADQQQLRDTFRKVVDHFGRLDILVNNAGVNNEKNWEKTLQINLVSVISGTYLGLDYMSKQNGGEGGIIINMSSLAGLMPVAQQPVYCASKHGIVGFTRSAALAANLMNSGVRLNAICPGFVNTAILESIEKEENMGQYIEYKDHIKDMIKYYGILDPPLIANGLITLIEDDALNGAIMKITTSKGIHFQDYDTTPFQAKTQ
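NADH formation kinetics: reaction with 30 uM PGE2 and 1 mM NAD+ (final), 20 nM enzyme, Tris-HCl pH 8 with Tween 20, after 15 min compound preincubation at room temperature. Fluorescence change, last versus first of five reads.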
ALDH1A1 inh: ALDH1A1 (human) enzyme inhibition. P00352. Purified ALDH1A1, NADH fluorescence, propionaldehyde substrate. Potency, µM (doses to about 75.3 µM), inactives show top-dose activity, negative = inhibition, most hits filed as inhibitors. 7.3% of 220,000 active. AID 1030; active means well fitted inhibition curve with a large enough effect, not every such curve was filed as active; inconclusive means small, poorly fitted or top-dose-only effect, or another doubt; inactive means no such curve, though single readings can be large or run the other way;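 further: plate controls were no enzyme wells and a reference inhibitor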
Tau ThT inhib: inhibitors of human tau fibril formation, thioflavin T binding; recombinant tau K18 P301L (four-repeat tau fragment), heparin-induced fibrillization, ThT fluorescence; 2.1% of 270,000 active; P10636; AID 1460; Potency, µM (titrated, usually from 57.4 µM), inactives show top-dose activity, negative = inhibition, most hits filed as inhibitors; further: nearly all actives have a fitted effect of over 55% in size
Target sequence (P10636 561-689 P618L limits assumed): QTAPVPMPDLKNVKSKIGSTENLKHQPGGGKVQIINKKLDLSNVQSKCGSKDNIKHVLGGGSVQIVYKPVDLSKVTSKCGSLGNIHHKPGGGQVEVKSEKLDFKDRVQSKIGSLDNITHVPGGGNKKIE
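Heparin-induced (20 uM) aggregation of recombinant human K18 P301L tau, 15 uM unlabeled with 0.24 uM labeled, pH 7 acetate buffer, 6 hr at 37 C with compound. Fibrils quantified by 30 uM ThT fluorescence after 1 hr ambient incubation.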
NPSR antag: neuropeptide S receptor (human) antagonism, cAMP; CHO-NPSR cells, cAMP TR-FRET, antagonist mode; Potency, µM (series often up to 38.3 µM), without a hit: at the top dose activity change, negative = inhibition, actives largely listed as inhibitors; 1% of 220,000 active; further: nearly all actives have a fitted effect of over 50% in size
Tau FP inhib: blocks human tau fibril formation measured by polarization; AID 1468; K18 P301L tau heparin fibrillization, Alexa594 FP, 6 h; 0.39% of 280,000 active; Potency, µM (titrated, usually from 57.7 µM), for inactives: top-dose activity, negative = inhibition, usual class: inhibitors; further: nearly all actives have a fitted effect of over 55% in size
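Steps: dispense K18 P301L tau (15 uM plus 0.24 uM Alexa 594 tracer, final) in pH 7 sodium acetate; add compound; add heparin (20 uM final); incubate 6 hr, 37 C; add ThT (30 uM final); after 1 hr ambient, read FP.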
Starred values were filed as active, the others as inactive; ? = inconclusive; / = no result shown; ! = not active in a repeat; [ ] = dose if it differs, or a comment. A selection: hits, their analogues and other compounds. The true share with any hit is near 9.5%. Unless noted, the call rests on the fitted dose curve; in most records, active means well fitted curve in the direction sought with a large enough effect; inconclusive means small, poorly fitted or top-dose-only effect, or another doubt; inactive means no such curve, though single readings can be large; an effect the other way counts as inactive or inconclusive. Unless noted, on the % scale 0 is the no-effect control and ±100 the full control effect; potency means the concentration at half of the fitted maximal effect.

SMILES | Tau fluor counter | HPGD block | ALDH1A1 inh | Tau ThT inhib | NPSR antag | Tau FP inhib
c1ccc(N=NNc2ccccc2)cc1 | / | -4% | -78% | / | / | /
CCn1c(NN=O)nc2ccccc21 | -11% | / | ? | 28µM* | -7% | -2%
CC(=O)C(Sc1ncnc2c1nnn2-c1ccc(F)cc1)C(=O)N(C)C (centres undefined) | -15% | 11µM* | 2.5µM* | 14µM* | -11%[46.1 µM] | ?
Cc1ccc(-n2nc(C)c3c2NC(=O)CSC3c2ccc3c(c2)OCO3)cc1 (centres undefined) | -23% | 18µM* | ? | ? | -16%[46.1 µM] | ?
N#CC(C#N)=Cc1cccnc1 | -9% | / | 3.2µM* | ? | -37% | ?
CC(=O)OC1CC2C(C)(C)C(O)C=C[C@@]2(C)C2CC[C@]3(C)C(=CC(=O)OC3c3ccoc3)[C@]12C (some centres undefined) | -14% | -11% | ? | 35µM* | / | ?
Oc1cc(Cl)ccc1Oc1ccc(Cl)cc1Cl | -28% | 7.9µM* | 1% | -4% | / | ?
Cc1cccc(NC(=O)Cn2cc(C(=O)c3ccccc3)c3ccccc32)c1C | -15% | / | / | 2% | / | -8%
C=C(C=O)CC1CC(O)[C@]2(C)OC3CC4OC5C[C@]6(C)O[C@]7(C)CCC8OC9C[C@]%10(C)OC%11C(C)=CC(=O)OC%11CC%10OC9C[C@@H](C)C8OC7CC6O[C@]5(C)CC5OC5C4OC3CC2O1 (some centres undefined) | -14% | / | 4.5µM* | ? | ? | ?
Cc1ccc(-n2nc(C)c3c2NC(=O)CSC3c2ccc(O)cc2)cc1Cl (centres undefined) | -18% | / | / | ? | / | ?
Oc1cc2c(cc1O)[C@H]1c3ccccc3CN[C@H]1CC2 | ? | 8.9µM* | ? | ? | / | ?
CC[C@H]1C(=O)OC[C@H]1Cc1cncn1C | / | -1% | 14%[13.5 µM] | / | / | /
C=CC(C)=O | / | -3% | 20µM* | / | / | /
C=CCOC(C)=O | / | -8% | -1% | / | / | /
COc1ccc(N2C(=O)/C(=C/c3cccs3)C(=O)NC2=S)cc1 | 2% | / | / | / | ? | 6%
O=C(c1cc2c(s1)-c1ccccc1OC2)N1CCC2(CC1)OCCO2 | -10% | ? | ? | ? | -4%[46.1 µM] | 17%
CCC[CH2][Sn]([Cl])([Cl])[Cl] | / | -3% | ? | / | / | /
CCNCC | / | -3% | 4% | / | / | /
CCN(CC)c1ccc(/C=C/[N+](=O)[O-])cc1 | ? | / | ? | 16µM* | 5% | -9%
Cc1ccc(N/N=C/c2c(O)n(-c3ccccc3)c(=O)[nH]c2=O)cc1 | ? | / | 11µM* | 16µM* | -5% | ?
CN1C(=O)c2ccccc2Sc2ccc(C(=O)N3CCC4(CC3)OCCO4)cc21 | -5% | -7% | ? | -12% | -2%[46.1 µM] | 1%
O=C(CN1CCCCC1)NCC(=O)Nc1ccc(Br)cc1C(=O)c1ccccc1 | -1% | 28µM* | 10% | 2% | 1%[46.1 µM] | 0%
CS(=N)(=O)CC[C@@H](N)C(=O)O (some centres undefined) | / | 0% | 4%[20.9 µM] | / | / | /
COc1ccc2c3c([nH]c2c1)C(C)=NCC3 | ? | ? | ? | ? | -35% | 3%
Cn1c(=O)n(C)c2cc(CNCCc3ccccc3F)ccc21 | -7% | / | / | -3% | / | -3%
